The whole screen tested about 5,500 compounds, of which about 2,000 (36%) were called active. Inconclusive results (about 18%) are left out. Cut-off read from the data, not from the text of the source: active = normalized growth mostly below about 0.91 (no sharp cut-off); inconclusive = no clear call, values can overlap the other calls; inactive = mostly above about 0.92. Some of the results follow. Where a SMILES comes first, the peptide text is derived from it.
Assay: chemical genetic growth profiling, strain panel (AID 1159580);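 note: tested at 20 µM; growth read once vehicle control cultures reached saturation at 30 °C; 1 = growth at the plate median or of vehicle wells; lower values mean less growth of the strain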
Settings: growth OD

Measured: normalized growth

CC(=O)N[C@@H](CC(=O)O)C(=O)N[C@@H](CCC(=O)O)C(=O)O (Ac-Asp-Glu-OH)
inactive: S. cerevisiae deletion strains, locus YJR075W, strain HOC1, hits give low values 1.01 | S. cerevisiae deletion strains, locus YKL009W, strain mrt4, hits give low values 0.987 | S. cerevisiae deletion strains, locus YKL068W, hits give low values 0.997 | S. cerevisiae deletion strains, locus YKL085W, strain MDH1 (second series), hits give low values 0.985 | S. cerevisiae deletion strains, locus YKL085W, strain MDH1, hits give low values 0.985 | S. cerevisiae deletion strains, locus YKL160W, strain elf1, hits give low values 1.01 | S. cerevisiae deletion strains, locus YKL190W, strain CNB1, hits give low values 1.02 | S. cerevisiae deletion strains, locus YKR001C, strain vps1, hits give low values 0.989 | S. cerevisiae deletion strains, locus YKR026C, strain gcn3, hits give low values 1 | S. cerevisiae deletion strains, locus YKR091W, strain srl3, hits give low values 0.996 | S. cerevisiae deletion strains, locus YLL001W, strain dnm1, hits give low values 0.994 | S. cerevisiae deletion strains, locus YLL026W, hits give low values 1 | S. cerevisiae deletion strains, locus YLL041C, strain sdh2, hits give low values 1 | S. cerevisiae deletion strains, locus YLR027C, strain aat2, hits give low values 1.01 | S. cerevisiae deletion strains, locus YLR039C, strain RIC1, hits give low values 1.04 | S. cerevisiae deletion strains, locus YLR058C, strain SHM2, hits give low values 1.01 | S. cerevisiae deletion strains, locus YLR102C, strain apc9, hits give low values 0.984 | S. cerevisiae deletion strains, locus YLR113W, strain HOG1, hits give low values 0.987 | S. cerevisiae deletion strains, locus YLR221C, strain rsa3, hits give low values 1 | S. cerevisiae deletion strains, locus YLR258W, strain gsy2, hits give low values 0.992 | S. cerevisiae deletion strains, locus YLR262C, strain YPT6 (second series), hits give low values 1.02 | S. cerevisiae deletion strains, locus YLR262C, strain YPT6, hits give low values 1.04 | S. cerevisiae deletion strains, locus YLR268W, strain sec22, hits give low values 0.981 | S. cerevisiae deletion strains, locus YLR320W, strain mms22, hits give low values 1 | S. cerevisiae deletion strains, locus YLR330W, strain CHS5, hits give low values 1.02 | S. cerevisiae deletion strains, locus YLR342W, strain FKS1 (second series), hits give low values 0.996 | S. cerevisiae deletion strains, locus YLR342W, strain FKS1, hits give low values 1 | S. cerevisiae deletion strains, locus YLR357W, strain rsc2, hits give low values 0.987 | S. cerevisiae deletion strains, locus YLR370C, strain arc18, hits give low values 1.02 | S. cerevisiae deletion strains, locus YLR371W, strain rom2, hits give low values 0.99 | S. cerevisiae deletion strains, locus YLR384C, strain iki3, hits give low values 0.998 | S. cerevisiae deletion strains, locus YLR418C, strain cdc73, hits give low values 0.982 | S. cerevisiae deletion strains, locus YML016C, strain PPZ1, hits give low values 1.02 | S. cerevisiae deletion strains, locus YML032C, strain rad52, hits give low values 0.985 | S. cerevisiae deletion strains, locus YML120C, strain ndi1, hits give low values 1.01 | S. cerevisiae deletion strains, locus YML124C, strain tub3, hits give low values 0.984 | S. cerevisiae deletion strains, locus YMR058W, strain fet3, hits give low values 1.01 | S. cerevisiae deletion strains, locus YMR078C, strain ctf18, hits give low values 1 | S. cerevisiae deletion strains, locus YMR125W, strain sto1, hits give low values 0.987 | S. cerevisiae deletion strains, locus YMR129W, hits give low values 1.01 | S. cerevisiae deletion strains, locus YMR205C, strain PFK2, hits give low values 0.967 | S. cerevisiae deletion strains, locus YMR223W, strain ubp8, hits give low values 0.983 | S. cerevisiae deletion strains, locus YMR231W, strain pep5, hits give low values 1.01 | S. cerevisiae deletion strains, locus YMR263W, strain SAP30, hits give low values 1.03 | S. cerevisiae deletion strains, locus YMR307W, strain GAS1, hits give low values 1.01 | S. cerevisiae deletion strains, locus YNL067W, strain RPL9B, hits give low values 1.02 | S. cerevisiae deletion strains, locus YNL071W, strain lat1, hits give low values 1.02 | S. cerevisiae deletion strains, locus YNL128W, strain TEP1, hits give low values 1.02 | S. cerevisiae deletion strains, locus YNL153C, strain GIM3, hits give low values 1.01 | S. cerevisiae deletion strains, locus YNL183C, strain NPR1, hits give low values 0.894 | S. cerevisiae deletion strains, locus YNL209W, strain ssb2, hits give low values 0.997 | S. cerevisiae deletion strains, locus YNL233W, strain BNI4, hits give low values 1.02 | S. cerevisiae deletion strains, locus YNL248C, strain rpa49, hits give low values 1.01 | S. cerevisiae deletion strains, locus YNL250W, strain rad50, hits give low values 0.982 | S. cerevisiae deletion strains, locus YNL271C, strain bni1, hits give low values 0.984 | S. cerevisiae deletion strains, locus YNL298W, strain CLA4, hits give low values 0.987 | S. cerevisiae deletion strains, locus YNL307C, strain MCK1, hits give low values 0.988 | S. cerevisiae deletion strains, locus YNL322C, strain KRE1 (second series), hits give low values 1 | S. cerevisiae deletion strains, locus YNL322C, strain KRE1, hits give low values 1.01 | S. cerevisiae deletion strains, locus YNR049C, strain mso1, hits give low values 1.01 | S. cerevisiae deletion strains, locus YNR052C, strain pop2, hits give low values 0.991 | S. cerevisiae deletion strains, locus YOL006C, strain TOP1, hits give low values 1.03 | S. cerevisiae deletion strains, locus YOL012C, strain htz1 0.942 | S. cerevisiae deletion strains, locus YOL147C, strain pex11, hits give low values 0.987 | S. cerevisiae deletion strains, locus YOR001W, strain rrp6, hits give low values 1.01 | S. cerevisiae deletion strains, locus YOR061W, strain CKA2, hits give low values 1.01 | S. cerevisiae deletion strains, locus YOR069W, strain VPS5, hits give low values 1.01 | S. cerevisiae deletion strains, locus YOR070C, strain gyp1, hits give low values 1.01 | S. cerevisiae deletion strains, locus YOR080W, strain dia2, hits give low values 0.988 | S. cerevisiae deletion strains, locus YOR083W, strain WHI5, hits give low values 1.01 | S. cerevisiae deletion strains, locus YOR106W, strain vam3, hits give low values 1.02 | S. cerevisiae deletion strains, locus YOR136W, strain idh2, hits give low values 0.99 | S. cerevisiae deletion strains, locus YOR144C, strain elg1, hits give low values 1 | S. cerevisiae deletion strains, locus YOR184W, strain ser1, hits give low values 0.979 | S. cerevisiae deletion strains, locus YOR231W, strain MKK1, hits give low values 0.982 | S. cerevisiae deletion strains, locus YOR265W, strain rbl2, hits give low values 1.01 | S. cerevisiae deletion strains, locus YOR270C, strain vph1, hits give low values 1.1 | S. cerevisiae deletion strains, locus YOR290C, strain snf2, hits give low values 0.975 | S. cerevisiae deletion strains, locus YOR316C, strain cot1, hits give low values 0.997 | S. cerevisiae deletion strains, locus YPL051W, strain arl3, hits give low values 1.01 | S. cerevisiae deletion strains, locus YPL055C, strain LGE1, hits give low values 1.02 | S. cerevisiae deletion strains, locus YPL078C, strain atp4, hits give low values 1.03 | S. cerevisiae deletion strains, locus YPL106C, strain sse1, hits give low values 0.975 | S. cerevisiae deletion strains, locus YPL240C, strain hsp82, hits give low values 1.01 | S. cerevisiae deletion strains, locus YPL241C, strain CIN2, hits give low values 1.01 | S. cerevisiae deletion strains, locus YPL256C, strain CLN2, hits give low values 1.01 | S. cerevisiae deletion strains, locus YPR119W, strain clb2, hits give low values 0.99 | S. cerevisiae deletion strains, locus YPR141C, strain kar3, hits give low values 0.995 | S. cerevisiae deletion strains, locus YPR163C, strain tif3, hits give low values 0.99 | S. cerevisiae deletion strains, locus YPR167C, strain met16, hits give low values 0.991 | S. cerevisiae deletion strains, strain wtn01, hits give low values 0.989 | S. cerevisiae strains, strain wild type, hits give low values 1
